TDP43 rescue: qHTS of TDP-43 Inhibitors. TDP-43 expressing yeast growth rescue, BacTiter-Glo, 24 h. Potency, µM (doses to about 46.1 µM), hits mostly activators. hit rate 1.8% among 410,000; note: nearly all actives have a fitted effect of over 50% in size
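Galactose-induced TDP-43 yeast, OD600=0.02, compound pinned; 24 hr, 30 deg C; BacTiter-Glo luminescence for growth. Inhibitors of TDP-43 toxicity read as activators.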
FUS suppressor: qHTS for Suppressors of FUS Proteinopathy: Primary screen using FUS-linked yeast assay; AID 1347120, 2019; hit rate 0.24% among 390,000; Potency, µM (series often up to 76.6 µM), actives largely listed as activators; S. cerevisiae FUS-expressing, growth rescue, OD600, 24 h; note: nearly all actives have a fitted effect of over 55% in size
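Yeast expressing FUS under galactose induction, OD 0.005 in 2% galactose medium; compounds in a dilution series, 24 h at 30C. Growth rescue by absorbance at 600 nm; CP55940 positive control, DMSO negative.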
Abeta yeast res: qHTS for compounds that reverse cellular toxicity of Amyloid beta (A-beta) peptide in yeast: Primary Screen; AID 1347071, 2019; hit rate 0.063% among 410,000; Potency, µM (highest dose often 46.1 µM), hits mostly activators; yeast expressing A-beta42, growth rescue, OD600, 48 h; response scale: 0% DMSO, 100% iron-clioquinol control; note: nearly all actives have a fitted effect of over 55% in size
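Yeast A-beta toxicity model in growth medium with pinned compounds, 48 h at 30 C; growth read as absorbance at 600 nm. Normalized to FeCl3/clioquinol equimolar mix (positive) and DMSO (negative).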
Mito fusion yeast: qHTS Assay for Small Molecule Inhibitors of Mitochondrial Division or Activators of Mitochondrial Fusion; Potency, µM (doses to about 46.1 µM), hits mostly activators; hit rate 0.23% among 320,000; S. cerevisiae fusion-defective mutant growth rescue, CellTiterGlo 48 h; note: nearly all actives have a fitted effect of over 45% in size
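Luminescent cell viability in 1536-well qHTS format served as the measure of rescued growth in ts fusion-mutant S. cerevisiae cultured on non-fermentable YPEG for 48 hours at 37C.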
aSyn rescue: qHTS of alpha-syn Inhibitors | Yeast expressing alpha-synuclein, growth rescue, BacTiter-Glo, 24 h | Potency, µM (titrated, usually from 46.1 µM), hits mostly activators | hit rate 0.14% among 370,000 | AID 652106, 2013; note: nearly all actives have a fitted effect of over 65% in size
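Screening used galactose-induced yeast with toxic alpha-synuclein levels, exposed to compound for 24 hr at 30 deg C. Cell growth, read with BacTiter-Glo luminescence, gave the measured signal.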
Numbers stand for hits; 0 = inactive; ? = inconclusive; - = no result given; [ ] = remark or other dose. In the library only some 2.2% were active in any assay of this set; here they are far more common. Calls come from the whole dose curve; as a rule, active = well fitted curve in the direction sought with a large enough effect; inconclusive = small, poorly fitted or top-dose-only effect, or another doubt; inactive = no such curve, though single readings can be large; an effect the other way counts as inactive or inconclusive.

SMILES | TDP43 rescue | FUS suppressor | Abeta yeast res | Mito fusion yeast | aSyn rescue
Cc1ccc(N2C(=O)N(Cc3cc(=O)n4ccccc4n3)c3ccccc3S2(=O)=O)cc1Cl | 0[9.22 µM] | 0 | 0 | - | -
Cc1oc(-c2ccccc2Cl)nc1CS(=O)CC(=O)N1CCN(c2cccc(C(F)(F)F)c2)CC1 (configuration not stated) | ? | 25.1µM | 0 | - | -
COc1cccc(C(=O)Nc2cccc(-c3cn4ccsc4n3)c2)c1OC | 13µM | 0 | 0 | - | -
O=C(Cn1nc(-c2ccccc2)c2ccccc21)Oc1ccccc1 | - | 0 | - | - | -
COc1ccc(CNc2oc(COc3ccc(Cl)cc3)nc2C#N)cc1 | ? | - | 0 | ? | 0
CCCCN(CC)S(=O)(=O)c1ccc(C(=O)Nc2nnc(CSC)o2)cc1 | ? | 0 | 0 | 0 | 32µM
Cc1cc(OCc2cc(C(=O)N(C)Cc3nonc3C)no2)cc(C)c1Cl | ? | 0 | 14.1µM | 0 | 0
COc1ccc(NC(=O)CSc2cn(CC(=O)N3CCOCC3)c3ccccc23)cc1OC | 0 | 0 | 0 | - | -
Cc1ccc(C(=O)/C=C/c2ccc3ncccc3c2)cc1 | 13µM | 0 | 0 | 0 | 0
O=c1c2c(-c3ccc(Cl)cc3)ccnc2[nH]n1-c1ccccc1 | 0 | 0 | 0 | - | -
CCOC(=O)c1sc(=S)n(-c2ccc(Cl)cc2)c1C | 25µM | 0 | 0 | 0 | 0
CCOC(=O)[C@]12CCCCC/C=C\1N(CCc1ccc(Cl)cc1)C(=O)[C@H]2CC(=O)N1CCCC1 | - | 0 | - | - | -
CC(=O)Nc1ccc(S(=O)(=O)NCC2CCC(C(=O)NCCc3ccc(C)cc3)CC2)cc1 (configuration not stated) | 0 | 0 | 0 | - | -
COc1ccc(CNC(=O)C2Cc3c(-c4ccccc4)ccnc3O2)cc1OC (configuration not stated) | 0 | 0 | 0 | - | 0
Cc1cc(OCc2cc(C(=O)N(C)CCc3cnn(C)c3)no2)cc(C)c1Cl | 0 | 0 | 0 | 0 | 0
CC(Cl)OC(=O)Nc1cccc2cccnc12 (configuration not stated) | - | - | - | - | 0
CCOC(=O)c1ccc(NC(=O)c2cnn(-c3ccc(C)cc3C)c2C2CCN(C(=O)OC(C)(C)C)CC2)cc1 | 0 | 0 | 0 | - | -
CCOC(=O)c1c(CSc2ccc(C)cc2)oc2ccc(O)cc12 | 22µM | 0 | 0 | ? | 0
COc1ccc(NC(=O)CCc2nc3cccnc3n2Cc2cccs2)c(OC)c1 | 0 | 0 | 0 | - | -
COc1ccc(-n2c(SCC(=O)N3CCCC3)nc3ccccc3c2=O)cc1 | - | - | - | 0 | -
COc1ccc2c(c1)c1nnc(SC)nc1n2C | 2.8µM | 0 | 0 | 0 | 3.5µM
CNC(=S)/N=C/NOCc1ccc(Cl)cc1Cl | 10µM | 0 | 0 | 0 | 0
Cc1ccc(SCc2nc(N)nc(Nc3ccccc3C)n2)cc1C | 18µM | ? | 0 | 0 | 0
O=C(Nc1cccc(-c2nc3ncccc3o2)c1)c1cc2ccccc2o1 | ? | 0 | 0 | 13µM | 0
COc1ccc(-c2nc(C)c(CCNC(=O)c3cccc(C)c3)s2)cc1OC | 22.4µM | 0 | 0 | - | 0
SMILES | TDP43 rescue | FUS suppressor | Abeta yeast res | Mito fusion yeast | aSyn rescue
Cc1ccccc1Nc1nc(N)nc(CSc2ccc(F)cc2)n1 | 25µM | 0 | 0 | 0 | 0
O=[N+]([O-])c1cccc(C(=S)N2CCN(c3ccccc3F)CC2)c1 | ? | 0 | 0 | 0 | 0
S=c1[nH]c(-c2ccccc2)cn1-c1ccccc1 | 13µM | 0 | 13µM | 0 | 0
O=C(COc1cccc(Cl)c1)N/N=C\c1cc2ccccc2nc1Cl | 0 | - | 0 | 0 | 0
CCn1c(=O)c2cc(C(=O)N3CCN(c4cccc(OC)c4)CC3)sc2c2ccccc21 | ? | ? | 0 | - | -
CC1(C)NC(=O)N(CCCCOc2ccc(Br)cc2Cl)C1=O | 13µM | 0 | 0 | 0 | 0
Cc1cccc(C(=O)N2CCc3cc(CNC(=O)CCc4ccccc4)ccc32)c1 | 0 | 0 | 0 | - | -
COc1ccc(CC(=O)Nc2nc3c(s2)CCCC3)cc1 | ? | 0 | ? | - | -
Fc1cccc(F)c1CSc1nc2ccccc2[nH]1 | 12.6µM | 0 | 0 | 0 | 0
CCN(CC)c1ccc(/C=N/NC(=O)c2nnn(-c3nonc3N)c2C(C)C)c(O)c1 | ? | ? | 14µM | 0 | 14µM
CCn1c(/C=C2\C(=O)N(C)c3ccccc32)nc2ccccc2c1=O | ? | 0 | 0 | 0 | 0
Cc1cc(NC(=O)c2cc(-c3ccncc3)nc3ccccc23)ccc1Br | 18µM | - | 0 | - | 0
COc1ccc(C2=CC(=O)C[C@H](c3ccc(F)cc3)C2)cc1F | 22.4µM | ? | 0 | 0 | 0
Cn1ccc2c(-c3cncc4ccccc34)cc3c(c21)C1CCC3C1 (configuration not stated) | 28µM | 0 | 0 | - | 0
COc1cc2c(NC3CCN(C)CC3)nc(N3CCCCC3)nc2cc1OCCOCCN(C)C | - | - | - | - | 0
Clc1ccc(-n2ncc3c(NCC4CCCO4)ncnc32)cc1 (configuration not stated) | 11.2µM | 0 | 0 | 0 | 0
Clc1ncnc2scc(C3COc4ccccc4O3)c12 (configuration not stated) | 17.8µM | 0 | 0 | 0 | 0
O=C(c1cccc([N+](=O)[O-])c1)N1CCN(c2ccc(Nc3ccccc3)nn2)CC1 | 0 | 0 | 0 | - | -
Cc1c(Cl)cccc1NC(=O)CSc1ncc(S(=O)(=O)c2ccc(C(C)C)cc2)c(=O)[nH]1 | 0 | 0 | 0 | - | 0
C[C@H](CO)N1C[C@H](C)[C@H](CN(C)S(=O)(=O)c2cccs2)Oc2ccc(NC(=O)Nc3ccc4c(c3)OCO4)cc2CC1=O | 0 | 25µM | 0 | - | 0
O=S(=O)(NCCc1csc(-c2ccccc2)n1)c1ccc2c(c1)OCCO2 | 20µM | 0 | 0 | 0 | 0
Cc1ccc(NC(=S)NNC(=O)CSc2nnc(-c3ccc(C)cc3)n2C2CCCCC2)cc1 | - | 0 | - | - | -
O=C(Nc1nc(-c2cccs2)cs1)c1ccc(Cl)cc1 | 35µM | 0 | 0 | ? | 0
Cn1c(SCc2nc(-c3ccc(Cl)cc3)no2)nnc1-c1ccco1 | 12.6µM | 0 | 0 | 0 | 0

Screens deposited in PubChem by National Center for Advancing Translational Sciences (NCATS).
